Assay results reported in PubChem BioAssay AID779 (Sanford-Burnham Center for Chemical Genomics, 2007).
Unmarked numbers belong to inactive results. The rule behind the calls is not given here.

Experiment: PLAP enzyme activity inhibition – biochemical, colorimetric, counter-screen, dose response (AID 779)
Details: colorimetric OD read-out

Row | SMILES | IC50 [µM]
1 | CSc1ccccc1N=Cc1nc(-c2ccccc2)oc1O | > 50
2 | Cc1cc2ccccc2n1CCNC(=O)c1ccccc1 | > 50
3 | Cc1c(NC(=O)CCN2C(=O)c3ccccc3C2=O)c(=O)n(-c2ccccc2)n1C | > 50
4 | O=[N+]([O-])c1ccc(N2N=C(c3ccco3)CC2c2ccccc2)cc1 (stereo unspecified) | > 50
5 | Cc1ccc(C)c(OCc2nnc(N)s2)c1 | > 50
6 | CC1(C)CCCN(C(=O)c2coc(=O)c(Br)c2)C1 | > 50
7 | CCN(CC)C(=O)CSc1nc2cc(OC)c(OC)cc2c(=O)n1Cc1ccc(Cl)cc1 | > 50
8 | CCn1c2ccc(Cl)cc2c2nc3ccccc3nc21 | > 50
9 | O=C1/C(=C\c2ccc(-c3ccccc3Cl)o2)SC(=S)N1CC1CCCO1 (stereo unspecified) | > 50
10 | Cc1ccccc1C(=O)c1cccn1CC(=O)NCC1CCCO1 (stereo unspecified) | > 50
11 | COc1ccc(OC)c(NC(=O)CSc2nc3ccccc3cc2Cc2ccccc2)c1 | > 50
12 | CSc1nc(SCCO)c2sc3nc(-c4ccco4)c4c(c3c2n1)CC(C)(C)OC4 | > 50
13 | COc1ccc(S(=O)(=O)Nc2cc(Sc3ncn[nH]3)c(O)c3ccccc23)cc1 | > 50
14 | CCOC(=O)c1c(NC(=S)Nc2ccccc2)sc2c1CCN(CCc1ccccc1)C2 | > 50
15 | COc1ccc(Cc2nnc(NC(=O)Cc3cccs3)s2)cc1 | > 50
16 | CCOC(=O)C1=C(c2ccccc2)N=c2s/c(=C\c3cc(OC)c(OC)c(OC)c3)c(=O)n2C1c1cccs1 (stereo unspecified) | > 50

Row | SMILES | IC50 [µM]
17 | Cc1ccc(-n2c(C)nc3oc4ccccc4c(=O)c3c2=O)cc1 | > 50
18 | O=C(Nc1cccc2c1CCCC2)c1cc([N+](=O)[O-])ccc1Cl | > 50
19 | Cc1cccc2cc(/C=C3\N=C(c4ccccc4)OC3=O)c(N3CCOCC3)nc12 | > 50
20 | CC(=O)N(c1ccc2oc(=O)sc2c1)S(=O)(=O)c1ccccc1 | > 50
21 | O=C(Nc1cccc2ccccc12)/C(=C/c1ccc([N+](=O)[O-])cc1)NC(=O)c1ccccc1 | > 50
22 | Cc1nn(-c2ccccc2)c2c1C(c1cccnc1)N1C=C(S(=O)(=O)N3CCCCC3)C=CC1=N2 (stereo unspecified) | > 50
23 | COc1ccc(NC2=Nc3ccccc3N3C2=Nc2c(c(C)nn2-c2ccc(C)cc2)C3c2cccnc2)cc1 (stereo unspecified) | > 50
24 | CCCOc1ccc(-c2nn(-c3ccccc3)cc2/C=C2\SC(=S)N(C3CCS(=O)(=O)C3)C2=O)cc1 (stereo unspecified) | > 50
25 | COc1ccc(-n2c(NC(=O)c3ccc(Br)o3)c(C#N)c3nc4ccccc4nc32)cc1 | > 50
26 | CC(C)CC(C(=O)Nc1oc(-c2ccco2)c(-c2ccco2)c1C#N)N1C(=O)c2ccccc2C1=O (stereo unspecified) | > 50
27 | CCOC(=O)c1c(NC(C)=O)sc2c1CCC(C=O)=C2Sc1ccccc1 | > 50
28 | CC(C)C(C(=O)O)N1C(=O)/C(=C/C=C/c2ccco2)SC1=S (stereo unspecified) | > 50
29 | O=C(NCCc1ccccc1)c1ccc2nc(-c3ccco3)c(-c3ccco3)nc2c1 | > 50
30 | CCOC(=O)c1cc(OC(=O)c2ccccc2OC)n(-c2ccccc2)n1 | > 50
31 | CC1Cc2ccccc2N1Cc1nc2cc(C(F)(F)F)ccc2c(=O)[nH]1 (stereo unspecified) | > 50
